The source of these data is PMC7819943, “Rice protein-binding microarrays: a tool to detect cis-acting elements near promoter regions in rice”.

In all, about 35,000 sequences were measured (“fluorescence intensity (a.u.)”: median about 10,000, highest 2% from about 52,000 on). Shown is part of a subset that was picked to be rich in the highest values.

The target of this test is T1, OsWOX13 (Oryza sativa, UniProt Q5QMM3 1-267).
T1 sequence: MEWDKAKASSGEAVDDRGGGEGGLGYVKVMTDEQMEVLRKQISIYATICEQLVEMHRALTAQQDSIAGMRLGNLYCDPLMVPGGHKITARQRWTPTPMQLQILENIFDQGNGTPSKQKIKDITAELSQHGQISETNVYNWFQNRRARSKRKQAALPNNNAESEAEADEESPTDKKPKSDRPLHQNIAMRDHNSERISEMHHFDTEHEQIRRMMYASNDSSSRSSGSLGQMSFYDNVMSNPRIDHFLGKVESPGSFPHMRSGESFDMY
Kind of test: protein-binding microarray (RPBM); PBS, 2% BSA, 51.3 ng/ul salmon testes DNA, 50 uM zinc acetate, 200 nM TF, 25 C, 1 h; high values mean tight binding. The settings on record: protein: recombinant; tags: N-terminal polyhistidine and DsRed monomer fusion (pET32a); label: CyDye5-dUTP incorporated in the synthesized complementary strand; 3' TTTTT single-stranded linker to array surface; dsDNA, one strand shown. The method in brief: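 An Axon 4000B scanner gave the binding signal as per-feature fluorescence intensity in arbitrary units. This followed washing of a custom Agilent array that had been incubated for 1 h at 25 °C with 200 nM protein in PBS, 2% BSA, salmon testes DNA and 50 µM zinc acetate. The proteins were transcription factors fused at the N-terminus to polyhistidine and DsRed, expressed in E. coli BL21-CodonPlus and purified on Ni–NTA.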
For the sequence “TTCAATTTGATTTTGATTTTAGGTGAATCTATAGATATCACGGAGTCACCTAGTGCAG”, the binding signal was 9990 fluorescence intensity (a.u.).
As to “ATGGTTGATTGATTGCATATATTTGAACAAATGATCTTTGCGGAGTCACCTAGTGCAG”, the binding signal is 65500 fluorescence intensity (a.u.).
Under “CAAATAATTATTATACTTTGTCATGTCATATAAACTATATCGGAGTCACCTAGTGCAG” stands 17900 fluorescence intensity (a.u.); under “GATTATAATTTGTAAGATAATTGACCATGGAGAAGATTCACGGAGTCACCTAGTGCAG”, 16300 fluorescence intensity (a.u.).
Turning to “TAGAATTACTTACTAAATTGCTTGTTATATTGAAGATATTCGGAGTCACCTAGTGCAG”, the binding signal was 5790 fluorescence intensity (a.u.).
The result for “AATTATTTAAATCAATGTAACTCAAAAGTTAATAAACGTGCGGAGTCACCTAGTGCAG” reads 13100 fluorescence intensity (a.u.); that for “TTTTGATTGAAGACACACCTATTGTCGCGAATACTGCTAACGGAGTCACCTAGTGCAG”, 40500 fluorescence intensity (a.u.); that for “TTATATTTAGATTGAAGCCAAAATAACCTAAGTTCACTATCGGAGTCACCTAGTGCAG”, 8620 fluorescence intensity (a.u.).
For “TAATGTGTGTGTATAATTAATTAAGCAGTGAAGTGAATCGCGGAGTCACCTAGTGCAG”, the binding signal is 5650 fluorescence intensity (a.u.).
For “ATTGATAAGCCTAATTTAGACATCAAACCAAACCAGCCCTCGGAGTCACCTAGTGCAG”, the binding signal is 14300 fluorescence intensity (a.u.).
With “ATTCTCTCTTTTGCTCGCTTTGTTCCCTTTTCTTTCTTTTCGGAGTCACCTAGTGCAG”, the binding signal is 3770 fluorescence intensity (a.u.).
As to “GGAGATTGACACGTTGGTCTACGTGCCTATGCGTGTGTTCCGGAGTCACCTAGTGCAG”, the binding signal is 55600 fluorescence intensity (a.u.).
The result for “AATTTTGATAGGGTAGAATTGAAAATGTTTATTTGGATTGCGGAGTCACCTAGTGCAG” reads 10500 fluorescence intensity (a.u.).
Take “CCTGATTAATTGTTAATTTTGCTGATGCAGCTGTTGCTTGCGGAGTCACCTAGTGCAG”: the binding signal was 65000 fluorescence intensity (a.u.).
Under “CCGAAATTTGTCTCTTAATCATATACCGCACTTTCTGCCACGGAGTCACCTAGTGCAG” stands 16100 fluorescence intensity (a.u.); under “GGTTTATTCAATTATGAAATTTTACTCCCCTATGTACTAACGGAGTCACCTAGTGCAG”, 11100 fluorescence intensity (a.u.).
The result for “GAAATAATTAATTAATTTAATTAATTGATTGACACAAGTACGGAGTCACCTAGTGCAG” reads 65000 fluorescence intensity (a.u.); that for “AATTATTGATTTGATGAAACTAATTTAGTATTATAAAGAGCGGAGTCACCTAGTGCAG”, 51000 fluorescence intensity (a.u.); that for “ATCTCAATCAGCAACACAAATGACCCTGACCCACGATCCACGGAGTCACCTAGTGCAG”, 20900 fluorescence intensity (a.u.).
Regarding “GCCGTTAGTTAATTATTATCCGGTAAAGAAGATTAGTAGTCGGAGTCACCTAGTGCAG”, the binding signal is 12200 fluorescence intensity (a.u.).
Under “CGTTTCTTGATTCGATGGTTGATGGATTTTGGTTTGTGGACGGAGTCACCTAGTGCAG” stands 4980 fluorescence intensity (a.u.); under “AAATATATTCAATTATTGATTTGATGAAACTAATTTCGTACGGAGTCACCTAGTGCAG”, 23500 fluorescence intensity (a.u.); under “ATTGATTTGATGAAACTAATTTACGGCACAATAGCAAATCCGGAGTCACCTAGTGCAG”, 57600 fluorescence intensity (a.u.).
Under “GGCAATCAATTATTAATTGATTAATTCCATGAATAGCACACGGAGTCACCTAGTGCAG” stands 64900 fluorescence intensity (a.u.); under “GCACACATGATCAATCAATTAATAGATTAGGTAGGTACGGCGGAGTCACCTAGTGCAG”, 51100 fluorescence intensity (a.u.); under “ATCACCTAATCAATTGAATCCATCAATTCAAGTAGATTCACGGAGTCACCTAGTGCAG”, 9390 fluorescence intensity (a.u.).
Under “TTATGAAAATATATTTAATTATTGATTTGATGAAACTAATCGGAGTCACCTAGTGCAG” stands 5790 fluorescence intensity (a.u.).
On to “TATATATATATATATATATAGACACACACATCAACAACAACGGAGTCACCTAGTGCAG”, for which the binding signal was 16000 fluorescence intensity (a.u.).
Under “TTAATTGCTATGTTTTGACCAGTCAACGCATAGGTCGTTTCGGAGTCACCTAGTGCAG” stands 15500 fluorescence intensity (a.u.); under “ATTGCACAGATTGTGACTAATTTGCGAGACGAATCTTTTACGGAGTCACCTAGTGCAG”, 7340 fluorescence intensity (a.u.).
Regarding “TTGGAATTTGGGGATTGGGAAGAGAGAAATCAGATTGGAACGGAGTCACCTAGTGCAG”, the binding signal is 4300 fluorescence intensity (a.u.).
The result for “CGGAAGATTGGAATGGAAATCGGAGAGAGCAGGGGCGGTGCGGAGTCACCTAGTGCAG” reads 12800 fluorescence intensity (a.u.); that for “ATTAATTAGCTGCCCGCAGACAAGACCCGTGACTTTGGCCCGGAGTCACCTAGTGCAG”, 23800 fluorescence intensity (a.u.).
The result for “GGTTAATCAATCAATCAGTTAATTACACAATTACTCACATCGGAGTCACCTAGTGCAG” reads 57300 fluorescence intensity (a.u.).
Regarding “ATAATTAAAACTCAATTAATCACACGTTATTATCACATCGCGGAGTCACCTAGTGCAG”, the binding signal was 14200 fluorescence intensity (a.u.).
“TATTTAATTGCAACGAATACAATAGTTTAATCGGATTATACGGAGTCACCTAGTGCAG”: the binding signal is 9360 fluorescence intensity (a.u.).
“TAGTACTCTCAATTAATTACAAACCACACCATCAAATTCTCGGAGTCACCTAGTGCAG”: the binding signal is 7020 fluorescence intensity (a.u.).
The result for “GCTTAATTAACAATCAACATAACTACTAACTAGTGTTGTTCGGAGTCACCTAGTGCAG” reads 57300 fluorescence intensity (a.u.).
Under “GAAGATTTAATTGCAACAAATTTAATAGTGCAATCGGATCCGGAGTCACCTAGTGCAG” stands 40800 fluorescence intensity (a.u.).
The result for “AATTAACATCAATAACAAAGTGTTGTACTGTAATCATCTTCGGAGTCACCTAGTGCAG” reads 4050 fluorescence intensity (a.u.); that for “TACAATTATGATTTGCCTTCAAATTTGCATTTTCATATTTCGGAGTCACCTAGTGCAG”, 13500 fluorescence intensity (a.u.).
“TATAATTAATTATTTGCTAGATTTCATTCATATGACAATTCGGAGTCACCTAGTGCAG”: the binding signal is 54600 fluorescence intensity (a.u.).
Consider “AAAGATTGCCGAGTTTAATTGCAATCAATTACGGGAAGATCGGAGTCACCTAGTGCAG”, for which the binding signal was 52900 fluorescence intensity (a.u.).
The result for “TACTATTAATCAATCACATATAATTAACAATTAGTGTGATCGGAGTCACCTAGTGCAG” reads 41200 fluorescence intensity (a.u.); that for “ATAATAATTAATATTTCATTAATTATATGCTAACGAGTTTCGGAGTCACCTAGTGCAG”, 43400 fluorescence intensity (a.u.).
